Measurements reported in PubChem BioAssay (EPA / NIEHS).
The source made the active and inactive calls. Rule for the calls: active = hit-call score of the fitted dose curve at least 0.9, where 1 is the maximum; inactive = score below 0.9.

How the values were obtained:
Conditions in all cases: mRNA level, 48 h; actives raise or lower the signal
[1] = read-out: matrix metalloproteinase-3 (MMP3), MMP3 (gene 4314); experiment: LTEA_HepaRG_MMP3: Life Technologies and Expression Analysis (LTEA) Assay for matrix metalloproteinase-3 (MMP3) using HepaRG (AID 2283519)
Method in brief: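 Differentiated human HepaRG cells, plated 48 h on collagen I, were exposed in duplicate for 48 h in serum-free induction medium to eight half-log concentrations up to 100 uM in 0.5% DMSO. MMP3 mRNA was quantified by TaqMan qRT-PCR, normalised to ACTB, GAPDH and POLR2A.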

[2] = read-out: Paternally Expressed 10 (PEG10), PEG10 (gene 23089); experiment: LTEA_HepaRG_PEG10: Life Technologies and Expression Analysis (LTEA) Assay for Paternally Expressed 10 (PEG10) using HepaRG (AID 2283520)
Method in brief: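 Differentiated HepaRG cells, plated 48 h then switched to serum-free induction medium, were exposed in duplicate for 48 h to eight half-log concentrations topping at 100 uM in 0.5% DMSO. PEG10 mRNA was quantified by TaqMan qRT-PCR, normalised to ACTB, GAPDH and POLR2A.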

[3] = read-out: Nuclear factor NF-kappa-B p105 subunit (Homo sapiens) (UniProt P19838); experiment: LTEA_HepaRG_NFKB1: Life Technologies and Expression Analysis (LTEA) Assay for Nuclear Factor Kappa B Subunit 1 (NFKB1) using HepaRG (AID 2283521);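 note: TaqMan qRT-PCR transcript normalised to ACTB GAPDH and POLR2A housekeeping genes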
Method in brief: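 Human HepaRG cells receive eight half-log concentrations, highest 100 uM, for 48 h. NFKB1 expression is then quantified by qRT-PCR and analysed for up- or down-regulation relative to 0.5% DMSO vehicle.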

[4] = read-out: Protein phosphatase 2A (PPP2R4), PTPA (gene 5524); experiment: LTEA_HepaRG_PPP2R4: Life Technologies and Expression Analysis (LTEA) Assay for Protein phosphatase 2A (PPP2R4) using HepaRG (AID 2283522)
Method in brief: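 Differentiated HepaRG cells in serum-free induction medium were exposed in duplicate for 48 h to eight concentrations, top 100 uM with half-log dilutions, in 0.5% DMSO. PPP2R4 mRNA was quantified by TaqMan qRT-PCR, normalized to ACTB, GAPDH and POLR2A.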

[5] = read-out: Phosphatase and tensin (PTEN), PTEN (gene 5728); experiment: LTEA_HepaRG_PTEN: Life Technologies and Expression Analysis (LTEA) Assay for Phosphatase and tensin (PTEN) using HepaRG (AID 2283523)
Method in brief: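 Differentiated human HepaRG cells, plated 48 h then switched to serum-free induction medium, were exposed in duplicate for 48 h to eight half-log concentrations up to 100 uM in 0.5% DMSO. PTEN mRNA measured by TaqMan qRT-PCR, normalized to ACTB/GAPDH/POLR2A, bidirectional fit versus DMSO.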

[6] = read-out: solute carrier (SLC22A1), SLC22A1 (gene 6580); experiment: LTEA_HepaRG_SLC22A1: Life Technologies and Expression Analysis (LTEA) Assay for solute carrier (SLC22A1) using HepaRG (AID 2283524)
Method in brief: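 Human HepaRG cells were plated 48 h, switched to serum-free induction medium, then exposed in duplicate for 48 h to 8-point half-log series from 100 uM in 0.5% DMSO. SLC22A1 mRNA measured by qRT-PCR, normalized to ACTB/GAPDH/POLR2A, fitted bidirectionally versus DMSO.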

[7] = read-out: Pyruvate Dehydrogenase Kinase 4 (PDK4), PDK4 (gene 5166); experiment: LTEA_HepaRG_PDK4: Life Technologies and Expression Analysis (LTEA) Assay for Pyruvate Dehydrogenase Kinase 4 (PDK4) using HepaRG (AID 2283525)
Method in brief: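 Differentiated human HepaRG cells, pre-cultured 48 h, were exposed in duplicate for 48 h in serum-free induction medium to eight half-log concentrations up to 100 uM in 0.5% DMSO. PDK4 mRNA was quantified by qRT-PCR, normalized to ACTB, GAPDH and POLR2A, bidirectional fitting versus DMSO.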

[8] = read-out: NAD(P)H dehydrogenase [quinone] 1 (NQO1), NQO1 (gene 1728); experiment: LTEA_HepaRG_NQO1: Life Technologies and Expression Analysis (LTEA) Assay for NAD(P)H dehydrogenase [quinone] 1 (NQO1) using HepaRG (AID 2283526)
Method in brief: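 Differentiated HepaRG cells, plated 48 h and then switched to serum-free induction medium, were exposed in duplicate for 48 h to 8-point half-log concentrations up to 100 uM in 0.5% DMSO. mRNA measured by qRT-PCR, normalized to ACTB, GAPDH, POLR2A; bidirectional fit versus DMSO.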

[9] = read-out: Nuclear factor erythroid 2-related factor 2 (Homo sapiens) (UniProt Q16236); experiment: LTEA_HepaRG_NFE2L2: Life Technologies and Expression Analysis (LTEA) Assay for Nuclear factor erythroid 2-related factor 2 (NFE2L2) Transcription Factor using HepaRG (AID 2283527);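 note: TaqMan qRT-PCR transcript level normalised to ACTB GAPDH and POLR2A housekeeping genes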
Method in brief: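 Differentiated human HepaRG cells in serum-free induction medium were exposed for 48 h to eight concentrations (top 100 uM, half-log dilutions, 0.5% DMSO), in duplicate. NFE2L2 mRNA was quantified by TaqMan qRT-PCR, normalized to ACTB, GAPDH and POLR2A, with bidirectional fitting versus DMSO.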

[10] = read-out: succinate dehydrogenase complex iron sulfur subunit B (SDHB), SDHB (gene 6390); experiment: LTEA_HepaRG_SDHB: Life Technologies and Expression Analysis (LTEA) Assay for succinate dehydrogenase complex iron sulfur subunit B (SDHB) using HepaRG (AID 2283528)
Method in brief: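 A human HepaRG culture in serum-free induction medium received test chemicals for 48 h over an eight-point range capped at 100 uM. SDHB expression change was quantified by qRT-PCR.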

[11] = read-out: Signal transducer and activator of transcription 3 (Homo sapiens) (UniProt P40763); experiment: LTEA_HepaRG_STAT3: Life Technologies and Expression Analysis (LTEA) Assay for Signal transducer and activator of transcription (STAT3) using HepaRG (AID 2283529)
Method in brief: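 Differentiated human HepaRG cells in serum-free induction medium were exposed in duplicate for 48 h to eight half-log concentrations up to 100 uM in 0.5% DMSO. STAT3 mRNA was quantified by TaqMan qRT-PCR, normalized to ACTB, GAPDH and POLR2A, and fitted bidirectionally against DMSO.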

[12] = read-out: solute carrier (SLCO1B1), SLCO1B1 (gene 10599); experiment: LTEA_HepaRG_SLCO1B1: Life Technologies and Expression Analysis (LTEA) Assay for solute carrier (SLCO1B1) using HepaRG (AID 2283530)
Method in brief: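 Gain or loss of SLCO1B1 mRNA is fitted against the 0.5% DMSO vehicle in human HepaRG liver cells treated 48 h at up to 100 uM in half-log steps. Expression comes from qRT-PCR normalized to endogenous controls.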

[13] = read-out: sulfotransferase 2A1 (SULT2A1), SULT2A1 (gene 6822); experiment: LTEA_HepaRG_SULT2A1: Life Technologies and Expression Analysis (LTEA) Assay for sulfotransferase 2A1 (SULT2A1) using HepaRG (AID 2283531)
Method in brief: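 Cells were plated and cultured 48 h, switched to serum-free induction medium, then dosed in duplicate for 48 h (8 concentrations, max 100 uM). RNA was isolated and SULT2A1 expression measured by qRT-PCR; gain or loss of signal fitted relative to DMSO.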

[14] = read-out: Transforming Growth Factor (TGFA), TGFA (gene 7039); experiment: LTEA_HepaRG_TGFA: Life Technologies and Expression Analysis (LTEA) Assay for Transforming Growth Factor (TGFA) using HepaRG (AID 2283532)
Method in brief: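 Differentiated human HepaRG cells, plated 48 h then switched to serum-free induction medium, were exposed in duplicate for 48 h to 8-point half-log series from 100 uM in 0.5% DMSO. TGFA mRNA measured by qRT-PCR, normalized to ACTB/GAPDH/POLR2A, bidirectional fit versus DMSO.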

[15] = read-out: Transforming Growth Factor (TGFB1), TGFB1 (gene 7040); experiment: LTEA_HepaRG_TGFB1: Life Technologies and Expression Analysis (LTEA) Assay for Transforming Growth Factor (TGFB1) Transporter using HepaRG (AID 2283533)
Method in brief: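 Expression change of TGFB1 in human HepaRG cells is measured after a 48 h chemical exposure, up to 100 uM in 0.5% DMSO vehicle. Curves are fitted in both directions relative to the DMSO baseline.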

[16] = read-out: Tumor necrosis factor receptor 1 (TNFRSF1A), TNFRSF1A (gene 7132); experiment: LTEA_HepaRG_TNFRSF1A: Life Technologies and Expression Analysis (LTEA) Assay for Tumor necrosis factor receptor 1 (TNFRSF1A) using HepaRG (AID 2283535)
Method in brief: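 Expression of TNFRSF1A in human HepaRG liver cells was measured by qRT-PCR 48 h after chemical dosing (maximum 100 uM). Bidirectional curve fitting used 0.5% DMSO as baseline.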

[17] = read-out: Thyroid Hormone Responsive (THRSP), THRSP (gene 7069); experiment: LTEA_HepaRG_THRSP: Life Technologies and Expression Analysis (LTEA) Assay for Thyroid Hormone Responsive (THRSP) using HepaRG (AID 2283536)
Method in brief: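 Differentiated human HepaRG cells were exposed in duplicate for 48 h in serum-free induction medium to eight concentrations (top 100 uM, half-log steps, 0.5% DMSO). Expression was quantified by TaqMan qRT-PCR, normalized to ACTB, GAPDH and POLR2A, with bidirectional fitting against DMSO.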

[18] = read-out: Cellular tumor antigen p53 (Homo sapiens) (UniProt P04637); experiment: LTEA_HepaRG_TP53: Life Technologies and Expression Analysis (LTEA) Assay for Tumor Protein P53 (TP53) using HepaRG (AID 2283537)
Method in brief: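 Gain or loss of TP53 mRNA signal is scored relative to 0.5% DMSO after 48 h chemical treatment of HepaRG liver cells, tested in duplicate at eight half-log concentrations up to 100 uM.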

[19] = read-out: UDP glucuronosyltransferase (UGT1A1), UGT1A1 (gene 54658); experiment: LTEA_HepaRG_UGT1A1: Life Technologies and Expression Analysis (LTEA) Assay for UDP glucuronosyltransferase (UGT1A1) using HepaRG (AID 2283538)
Method in brief: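 Differentiated human HepaRG cells in serum-free induction medium were exposed in duplicate for 48 h to eight half-log concentrations up to 100 uM in 0.5% DMSO. UGT1A1 mRNA was quantified by TaqMan qRT-PCR, normalized to ACTB, GAPDH and POLR2A, and fitted bidirectionally against DMSO.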

TIMP1, TIMP1 (gene 7076) = experiment: LTEA_HepaRG_TIMP1: Life Technologies and Expression Analysis (LTEA) Assay for TIMP1 using HepaRG (AID 2283534);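 note: TaqMan qRT-PCR signal normalized to ACTB GAPDH and POLR2A housekeeping genes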
Method in brief: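 We dosed human liver HepaRG cultures for 48 hours with up to 100 uM test chemical and measured TIMP1 expression by qRT-PCR. Activity in either direction is fitted relative to the 0.5% DMSO vehicle.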

Sequence of Cellular tumor antigen p53 (Homo sapiens) (P04637 whole entry, looked up): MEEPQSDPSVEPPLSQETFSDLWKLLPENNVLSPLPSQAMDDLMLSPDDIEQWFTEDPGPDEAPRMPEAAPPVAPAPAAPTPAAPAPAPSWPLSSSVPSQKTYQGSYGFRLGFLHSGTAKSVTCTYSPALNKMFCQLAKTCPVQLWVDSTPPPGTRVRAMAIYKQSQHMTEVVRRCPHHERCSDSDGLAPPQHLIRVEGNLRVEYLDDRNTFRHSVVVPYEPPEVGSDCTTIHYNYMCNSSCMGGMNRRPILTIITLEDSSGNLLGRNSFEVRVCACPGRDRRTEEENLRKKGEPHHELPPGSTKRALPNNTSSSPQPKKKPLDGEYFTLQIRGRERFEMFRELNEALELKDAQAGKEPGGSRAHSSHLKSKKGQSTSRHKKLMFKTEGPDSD
Sequence of Signal transducer and activator of transcription 3 (Homo sapiens) (P40763 whole entry, looked up): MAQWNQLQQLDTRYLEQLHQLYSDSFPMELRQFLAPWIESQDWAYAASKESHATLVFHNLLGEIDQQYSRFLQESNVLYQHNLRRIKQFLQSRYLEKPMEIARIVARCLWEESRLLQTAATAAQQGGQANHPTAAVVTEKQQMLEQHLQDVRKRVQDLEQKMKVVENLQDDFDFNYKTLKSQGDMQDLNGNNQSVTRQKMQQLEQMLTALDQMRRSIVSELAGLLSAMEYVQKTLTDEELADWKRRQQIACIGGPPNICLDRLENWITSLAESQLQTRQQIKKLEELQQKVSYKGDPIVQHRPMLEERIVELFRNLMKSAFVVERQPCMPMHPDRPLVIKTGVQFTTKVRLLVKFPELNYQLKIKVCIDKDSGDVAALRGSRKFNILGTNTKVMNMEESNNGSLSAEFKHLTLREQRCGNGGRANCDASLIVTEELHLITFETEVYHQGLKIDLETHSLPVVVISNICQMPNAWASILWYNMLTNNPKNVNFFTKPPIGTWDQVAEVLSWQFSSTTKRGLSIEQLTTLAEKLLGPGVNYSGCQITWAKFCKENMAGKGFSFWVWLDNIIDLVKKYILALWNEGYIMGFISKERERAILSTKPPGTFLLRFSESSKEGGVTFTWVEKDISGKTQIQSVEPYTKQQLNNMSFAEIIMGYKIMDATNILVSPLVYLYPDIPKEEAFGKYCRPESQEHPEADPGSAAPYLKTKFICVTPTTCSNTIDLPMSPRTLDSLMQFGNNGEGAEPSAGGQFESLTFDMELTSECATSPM
Sequence of Nuclear factor erythroid 2-related factor 2 (Homo sapiens) (Q16236 whole entry, looked up): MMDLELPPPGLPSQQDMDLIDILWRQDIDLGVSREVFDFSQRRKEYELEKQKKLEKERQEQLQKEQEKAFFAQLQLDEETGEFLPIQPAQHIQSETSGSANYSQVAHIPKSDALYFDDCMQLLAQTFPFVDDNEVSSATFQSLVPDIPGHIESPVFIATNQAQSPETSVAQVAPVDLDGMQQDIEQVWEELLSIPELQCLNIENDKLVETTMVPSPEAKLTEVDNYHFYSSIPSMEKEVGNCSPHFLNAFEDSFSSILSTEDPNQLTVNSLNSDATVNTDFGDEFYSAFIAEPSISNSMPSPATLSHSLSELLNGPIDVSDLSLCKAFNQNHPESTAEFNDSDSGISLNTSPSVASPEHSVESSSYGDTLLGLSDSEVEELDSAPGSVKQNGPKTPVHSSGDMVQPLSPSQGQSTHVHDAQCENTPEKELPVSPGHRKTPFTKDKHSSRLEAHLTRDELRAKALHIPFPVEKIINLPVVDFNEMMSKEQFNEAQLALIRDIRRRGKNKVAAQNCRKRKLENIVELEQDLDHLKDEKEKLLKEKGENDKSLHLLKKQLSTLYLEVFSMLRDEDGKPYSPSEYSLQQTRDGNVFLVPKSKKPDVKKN
Sequence of Nuclear factor NF-kappa-B p105 subunit (Homo sapiens) (P19838 whole entry, looked up): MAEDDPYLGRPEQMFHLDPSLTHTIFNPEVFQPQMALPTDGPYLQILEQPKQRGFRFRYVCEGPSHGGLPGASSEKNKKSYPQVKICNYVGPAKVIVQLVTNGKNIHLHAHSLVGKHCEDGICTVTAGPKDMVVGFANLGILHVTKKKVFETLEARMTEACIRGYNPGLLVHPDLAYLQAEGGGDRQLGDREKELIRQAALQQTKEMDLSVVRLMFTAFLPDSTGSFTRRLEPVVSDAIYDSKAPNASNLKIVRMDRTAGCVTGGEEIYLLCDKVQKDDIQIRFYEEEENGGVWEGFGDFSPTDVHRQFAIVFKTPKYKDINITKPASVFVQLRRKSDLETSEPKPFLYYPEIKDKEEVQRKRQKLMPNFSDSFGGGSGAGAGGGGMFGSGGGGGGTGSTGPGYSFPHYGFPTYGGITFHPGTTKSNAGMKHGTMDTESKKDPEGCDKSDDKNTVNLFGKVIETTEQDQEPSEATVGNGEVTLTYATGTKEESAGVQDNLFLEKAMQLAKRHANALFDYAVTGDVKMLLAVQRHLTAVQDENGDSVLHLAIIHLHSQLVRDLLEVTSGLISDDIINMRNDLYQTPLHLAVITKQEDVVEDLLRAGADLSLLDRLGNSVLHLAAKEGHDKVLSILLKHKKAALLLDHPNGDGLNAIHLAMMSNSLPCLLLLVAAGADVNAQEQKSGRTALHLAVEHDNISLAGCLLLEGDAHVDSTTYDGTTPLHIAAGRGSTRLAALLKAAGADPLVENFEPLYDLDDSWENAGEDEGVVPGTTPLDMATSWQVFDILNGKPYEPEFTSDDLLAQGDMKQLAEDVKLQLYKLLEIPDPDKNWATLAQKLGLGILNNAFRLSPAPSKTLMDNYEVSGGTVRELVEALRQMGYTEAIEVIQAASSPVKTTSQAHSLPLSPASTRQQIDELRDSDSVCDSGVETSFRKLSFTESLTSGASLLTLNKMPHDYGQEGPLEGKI

SMILES: Clc1nc(Cl)nc(Nc2ccccc2Cl)n1
- outcome [1]: inactive
- outcome [2]: inactive
- outcome [3]: inactive
- outcome [4]: inactive
- outcome [5]: inactive
- outcome [6]: inactive
- outcome [7]: inactive
- outcome [8]: inactive
- outcome [9]: inactive
- outcome [10]: inactive
- outcome [11]: inactive
- outcome [12]: inactive
- outcome [13]: inactive
- outcome [14]: inactive
- outcome [15]: inactive
- outcome [16]: inactive
- outcome [17]: inactive
- outcome [18]: inactive
- outcome [19]: inactive

SMILES: CCOC(=O)C(C)OC(=O)c1cc(Oc2ccc(C(F)(F)F)cc2Cl)ccc1[N+](=O)[O-] (stereo not drawn)
- AC50 [2]: 9.92 µM (active)
- outcome [3]: inactive
- outcome [4]: inactive
- outcome [5]: inactive
- outcome [6]: inactive
- AC50 [7]: 14.3 µM (active)
- outcome [8]: inactive
- outcome [9]: inactive
- outcome [10]: inactive
- outcome [11]: inactive
- outcome [12]: inactive
- outcome [13]: inactive
- outcome [14]: inactive
- outcome [15]: inactive
- outcome (TIMP1, TIMP1 (gene 7076)): inactive
- outcome [16]: inactive
- AC50 [17]: 28.4 µM (active)
- outcome [18]: inactive

SMILES: COP(=S)(OC)SCn1nnc2ccccc2c1=O
- outcome [1]: inactive
- outcome [2]: inactive
- outcome [4]: inactive
- outcome [5]: inactive
- outcome [6]: inactive
- outcome [7]: inactive
- outcome [8]: inactive
- outcome [9]: inactive
- outcome [10]: inactive
- outcome [11]: inactive
- outcome [12]: inactive
- outcome [13]: inactive
- outcome [14]: inactive
- outcome [15]: inactive
- outcome (TIMP1, TIMP1 (gene 7076)): inactive
- outcome [16]: inactive
- outcome [17]: inactive
- outcome [18]: inactive
- AC50 [19]: 43.2 µM (active)

SMILES: CCNC(=O)NC(=O)C(C#N)=NOC
- outcome [1]: inactive
- AC50 [2]: 50 µM (active)
- outcome [4]: inactive
- outcome [5]: inactive
- AC50 [6]: 74.2 µM (active)
- outcome [7]: inactive
- outcome [8]: inactive
- outcome [9]: inactive
- outcome [10]: inactive
- outcome [11]: inactive
- outcome [12]: inactive
- outcome [13]: inactive
- outcome [14]: inactive
- outcome [15]: inactive
- outcome (TIMP1, TIMP1 (gene 7076)): inactive
- AC50 [16]: 0.27 µM (active)
- outcome [17]: inactive
- outcome [19]: inactive

SMILES: Clc1cccc(C(Cl)(Cl)Cl)n1
- outcome [1]: inactive
- outcome [2]: inactive
- outcome [4]: inactive
- outcome [5]: inactive
- outcome [6]: inactive
- outcome [7]: inactive
- outcome [8]: inactive
- outcome [9]: inactive
- outcome [10]: inactive
- outcome [11]: inactive
- outcome [12]: inactive
- outcome [13]: inactive
- outcome [14]: inactive
- outcome [15]: inactive
- outcome (TIMP1, TIMP1 (gene 7076)): inactive
- outcome [16]: inactive
- outcome [17]: inactive
- outcome [18]: inactive

SMILES: Cc1nc(N(C)C)nc(OC(=O)N(C)C)c1C
- outcome [1]: inactive
- outcome [2]: inactive
- outcome [4]: inactive
- outcome [5]: inactive
- outcome [6]: inactive
- outcome [7]: inactive
- outcome [8]: inactive
- outcome [9]: inactive
- outcome [10]: inactive
- outcome [11]: inactive
- outcome [12]: inactive
- outcome [13]: inactive
- outcome [14]: inactive
- outcome [15]: inactive
- outcome [16]: inactive
- outcome [17]: inactive
